Screening results deposited in PubChem BioAssay by National Center for Advancing Translational Sciences (NCATS).
TDP1 cell CPT – growth inhibition of DT40 Tdp1-/-;hTDP1 cells with camptothecin (screen for TDP1 inhibitors); chicken DT40 Tdp1-/-;hTDP1 cells + 20 nM CPT, ATP luminescence, 48 h; AID 686979; 12% of 420,000 active; Potency, µM (highest dose often 46.2 µM), inactives show at the highest dose activity change, negative = growth inhibition, hits mostly inhibitors; further: nearly all actives have a fitted effect of over 55% in size
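Chicken DT40 Tdp1-/- cells stably complemented with human TDP1 were seeded at 400 cells/well in medium containing 20 nM camptothecin, exposed to pin-transferred compounds, and grown at 37 °C for at least 48 hr. Viability was read as ATP luminescence.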
GCN5L2 inh – inhibitors of human GCN5L2 histone acetyltransferase; Q92830; GCN5L2 HAT assay, ThioGlo1 CoA-SH fluorescence; Potency, µM (highest dose often 58.9 µM), without a hit: at the highest dose activity change, negative = inhibition, hits mostly inhibitors; 0.21% of 390,000 active; AID 504327
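GCN5L2 (20 nM) in 50mM HEPES pH 7.5, 0.1mM EDTA, 0.01% Tween-20 preincubated 15 min with compounds at room temperature. Reaction started with H3(1-25) 75uM, acetyl-CoA 70uM, ThioGlo1 50uM; CoA-thiol fluorescence (Ex340/Em540) read at 0 and 20 min.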
PLK1 PBD block – PLK1 (human) polo-box domain binding inhibition; Plk1 PBD binding of FITC phosphopeptide, fluorescence polarization; Potency, µM, for inactives: max response, negative = inhibition, most hits filed as inhibitors; 2.8% of 360,000 active; AID 720504; further: series mostly up to about 57 µM; nearly all actives have a fitted effect of over 65% in size
TDP1 cell noCPT – qHTS for Inhibitors of human tyrosyl-DNA phosphodiesterase 1 (TDP1): qHTS in cells in absence of CPT | DT40 Tdp1-/- hTDP1 cells, no CPT, ATP luminescence, 48 h | 15% of 420,000 active | AID 686978, 2013 | Potency, µM (doses to about 46.2 µM), inactives show at the top dose activity change, negative = growth inhibition, usual class: inhibitors; further: nearly all actives have a fitted effect of over 55% in size
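Seeded 400 DT40-hTDP1 cells/well (vehicle DMSO, no 20 nM CPT); pinned compounds; ≥48 hr at 37 °C; CellTiter-Glo luminescence as viability measure.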
VDR inhibitor – blocks the human vitamin D receptor. P11473. VDR-SRC2-3 peptide fluorescence polarization, 2 h. Potency, µM, for inactives: max response, negative = inhibition, most hits filed as inhibitors. 0.93% of 400,000 active. AID 504847
Target sequence (P11473 whole entry, looked up): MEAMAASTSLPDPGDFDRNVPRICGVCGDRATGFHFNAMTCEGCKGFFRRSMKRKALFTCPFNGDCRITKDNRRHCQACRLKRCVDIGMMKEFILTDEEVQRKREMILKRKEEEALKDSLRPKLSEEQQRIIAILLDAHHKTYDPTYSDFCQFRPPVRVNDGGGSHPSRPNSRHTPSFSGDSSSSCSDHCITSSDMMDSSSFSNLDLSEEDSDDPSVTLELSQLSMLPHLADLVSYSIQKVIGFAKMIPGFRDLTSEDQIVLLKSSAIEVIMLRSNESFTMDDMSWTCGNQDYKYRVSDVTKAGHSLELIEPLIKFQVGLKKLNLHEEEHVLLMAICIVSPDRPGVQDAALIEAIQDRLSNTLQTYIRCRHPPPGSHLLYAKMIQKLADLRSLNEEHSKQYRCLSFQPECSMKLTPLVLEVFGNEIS
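Fluorescence polarization assay measuring small-molecule disruption of VDR binding to the coregulator peptide SRC2-3. Compounds were pin-transferred (23 nl) into the reagent mix and incubated 2 h at room temperature before reading.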
TDP1 block – blocks human tyrosyl-DNA phosphodiesterase 1; Potency, µM (highest dose often 130 µM), inactives show at the top dose activity change, negative = inhibition, most hits filed as inhibitors; recombinant TDP1, AlphaScreen DNA substrate cleavage; Q9NUW8; AID 485290; 0.28% of 350,000 active; further: nearly all actives have a fitted effect of over 40% in size
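Recombinant human Tdp1 (E. coli-expressed, 1 nM final) preincubated with compounds 15 min at room temperature, then 5'-biotin/3'-phosphotyrosine-FITC DNA substrate (15 nM final) added for 5 min. AlphaScreen beads (10 ug/ml final) added 10 min; cleavage lowers signal.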
The depositor's hits bear a star; u = inconclusive; x = not tested or not shown; [ ] = remark or other dose. An excerpt weighted towards active compounds, which were near 18% of everything screened. The call rests on the fitted dose curve; in most records, active means well fitted curve in the direction sought with a large enough effect; inconclusive means small, poorly fitted or top-dose-only effect, or another doubt; inactive means no such curve, though single readings can be large; an effect the other way counts as inactive or inconclusive. On the % scale 0 is the no-effect control and ±100 the full control effect; potency means the concentration at half of the fitted maximal effect.

SMILES | TDP1 cell CPT | GCN5L2 inh | PLK1 PBD block | TDP1 cell noCPT | VDR inhibitor | TDP1 block
COc1cc2c(cc1NC(=O)CSc1ccccc1)oc1ccccc12 | u | -5% | -9% | u | -14% | -5%
COc1ccc(-n2c(C)nc3c(cnn3-c3ccc(C)cc3)c2=O)cc1 | 15µM* | 2% | -5% | u | 14% | 2%
COc1cccc(C(c2sc3nc(-c4ccco4)nn3c2O)N2CCOCC2)c1 (stereo not drawn) | -3% | -3% | x | -10% | 13% | 3%
C=CCNC(=O)c1ccccc1NC(=O)c1ccc(Cl)c(S(=O)(=O)Nc2cc(C)ccc2C)c1 | 18µM* | 46% | -6% | u | 7% | 2%
CCCCCCCCCCCCN1[C@@H](CC(=O)OC)c2cc(F)ccc2S1(=O)=O | u | x | 5% | 10µM* | -1% | x
Cc1ccc(C2OC34CCCCCC3C(C#N)(C(=N)O4)C2(C#N)C#N)cc1 (stereo not drawn) | -26% | -8% | -16% | u | -3% | 6%
Cc1cc(C(=O)Nc2ccc(Nc3ccccc3)cc2)ccc1[N+](=O)[O-] | 3.3µM* | -20% | 3.4µM* | 4.6µM* | 25µM* | x
COCCNC(=O)c1ccc2c(c1)N(Cc1ccc(C(F)(F)F)cc1)C(=O)c1ccccc1S2 | 16µM* | -5% | x | u | -6% | 5%
CC(C)c1cn(C2OC(COC(=O)c3ccccc3)C(OC(=O)c3ccccc3)C2OC(=O)c2ccccc2)c(=O)[nH]c1=O (stereo not drawn) | x | x | x | x | 12% | x
CCC/C=C1/CCCOC(C(=O)NCCOC)(C(F)(F)F)C1 (stereo not drawn) | x | x | x | x | u | 5%
CN(C1CCCCC1)S(=O)(=O)c1ccc(NC(=O)CCC(=O)O)cc1 | 4% | -4% | 1% | 0% | 12% | -1%
COc1ccc(Oc2ncc3nc(-c4cccs4)c(=O)n(C)c3n2)cc1 | 2% | u | x | -2% | 0% | x
c1ccc(Nc2nc(N3CCNCC3)nc(N3CCOCC3)n2)cc1 | u | -6% | -2% | u | 0% | 0%
FC(F)(F)c1ccc(N2CCN(c3cc(-c4ccccc4)nc4ncnn34)CC2)nc1 | 3.7µM* | -4% | -4% | 3.3µM* | -4% | 6%
CCCc1cc(-c2nc(-c3ccc(Br)cc3)cs2)ccn1 | u | -7% | 2% | u | -12% | -11%
Cc1ccccc1OCC(=O)NCCNC(=O)c1ccccn1 | 2% | -5% | 7% | -17% | 6% | 6%[0.0935 µM]
CCCCCCC[C@@H](C/C=C/CCC(=O)N(C)C/C(=C/Cl)C/C(=C\C(=O)N1C[C@H](O)CC1=O)OC)OC | 9.2µM* | -18% | -6% | 9.2µM* | -3% | -15%
O=C(NCc1ccncc1)C1CCCN(S(=O)(=O)c2cc(Cl)ccc2Cl)C1 (stereo not drawn) | u | -3% | 1% | 16µM* | -9% | -4%
CCN(CC)c1ccc(/C=C2\C=Cc3ccccc32)cc1 | u | x | x | 18µM* | x | x
COc1ccccc1-n1nc(-c2ccccc2)c2cnc3c(F)cc(F)cc3c21 | -9% | -12% | x | -22% | -14% | -2%
Cc1c(C(=O)Nc2cc(F)ccc2F)sc2nc(-c3ccc(F)cc3)cn12 | u | -15% | x | u | 7% | 1%
O=C(CN1C(=O)/C(=C/c2ccc(F)cc2)SC1=S)NC1C=CS(=O)(=O)C1 (stereo not drawn) | u | -11% | -5% | u | -8% | -2%
Cc1noc(C)c1-c1ccc2ncnc(NCc3cccc(C(F)(F)F)c3)c2c1 | x | x | x | x | x | 3%
CC(C)=CCc1c2c(c(O)c3c(=O)c4c(oc13)-c1cc(O)c(O)cc1OC4C=C(C)C)C=CC(C)(C)O2 (stereo not drawn) | u | x | 1% | u | 2% | x
Cc1ccc2c(c1)c(/C=C/c1cc[n+](C)cc1)c(C)n2C | 0.52µM* | -20% | 64% | 0.41µM* | -21% | x
SMILES | TDP1 cell CPT | GCN5L2 inh | PLK1 PBD block | TDP1 cell noCPT | VDR inhibitor | TDP1 block
N#C/C(=C\c1ccc(OCc2ccc(Cl)cc2Cl)cc1)c1nc2ccccc2[nH]1 | 16µM* | -4% | x | 21µM* | -13% | 0%[12.3 µM]
CC(C)=CCC/C(C)=C/CO/N=C1/C[C@@H](O)[C@@H](O)[C@@H]2[C@@H]3C(=O)N(c4cccc(Oc5ccccc5)c4)C(=O)[C@H]3CC[C@H]12 | x | x | x | x | x | 5%[21 µM]
CCOc1ccc(CNCc2ccccc2Cl)cc1 | 16µM* | -16% | 4% | u | 13% | -4%
COc1ccc(C(C)=O)cc1CSc1nnc(Nc2ccccc2)s1 | u | -1% | -13% | 16µM* | 8% | 3%
Cc1ccccc1-n1c(SCC(N)=O)nc2sc(-c3ccccc3)cc2c1=O | u | -2% | -3% | 18µM* | 6% | 2%
N#C/C(=C/c1ccc(OC(=O)c2ccc(Br)s2)cc1)c1nc2ccccc2[nH]1 | u | x | -26% | 23µM* | -14% | x
Cc1ccc(-c2nnn(CC(=O)N(Cc3cccs3)C(C(=O)NC3CCCC3)c3ccco3)n2)o1 (stereo not drawn) | -30% | -7% | -3% | -24% | -14% | 8%
O=C(Nc1nc2nc(-c3ccccc3)cc(-c3ccccc3)n2n1)c1ccco1 | 23µM* | -14% | -15% | 23µM* | 11% | 8%
COc1ccccc1N1CCN(C(=O)c2cc3cc(F)ccc3[nH]2)CC1 | u | -3% | u | 23µM* | -18% | x
Cc1cc(C(=O)CSc2nnc(-c3ccco3)o2)c(C)n1CC1COc2ccccc2O1 (stereo not drawn) | 16µM* | -10% | 3% | 21µM* | 9% | -5%
O=Cc1ccc(OC(=O)c2cc(Cl)nc3ccccc23)cc1 | u | -7% | u | 21µM* | u | 3%
COc1ccc(CNC(=O)CSc2ccc(Br)cc2)cc1OC | -16% | u | u | -17% | -20% | 8%
O=C(Nc1cccc(C(=O)NC2CC2)c1)c1ccccc1 | 6% | x | 7% | 0% | 4% | x
O=C1OC(c2ccc(F)cc2)=N/C1=C\c1ccc(Br)o1 | u | -3% | -14% | 13µM* | -1% | 3%
O=C(Nc1nnc(-c2ccco2)o1)c1cccc(N2C(=O)CCC2=O)c1 | 12% | -4% | -4% | 6% | -8% | -4%
CCC(C)(C)C(=O)O[C@@H]1C[C@@H](C)C=C2C=C[C@H](C)[C@H](CC[C@@H]3C[C@@H](O)CC(=O)O3)[C@H]21 | 24µM* | -26% | x | 19µM* | -7% | 10%
O=C(Nc1ccc(C(=O)N2CCOCC2)cc1)c1cc(-c2cccnc2)nc2ccc(Br)cc12 | 2.3µM* | 0% | 5% | 2.3µM* | -7% | 8%
CCCC[C@@H]1Cc2[nH][nH]c(=O)c2[C@H](c2ccc(C(C)C)cc2)O1 | u | x | 9.5µM* | u | x | x
CCOC(=O)C1=CC[C@@H](c2ccc([N+](=O)[O-])cc2)N(S(=O)(=O)c2ccc(C)cc2)[C@H]1c1ccccc1 | u | x | 0% | u | x | x
